TIM10 inh – inhibits growth of TIM10 yeast strain; actives 1.4% (n = 330,000); S. cerevisiae TIM10 strain growth, BacTiter-Glo luminescence, 24 h; inhibition, % at 10 µM; AID 463195;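 active = inhibition of 40% or more at the single tested concentration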;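 also: wild-type TIM10 isogenic control strain grown at permissive 25 °C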
EBI2 block – EBI2 (human) antagonism; P32249; EBI2 beta-arrestin recruitment, luminescence, 7a,25-OHC stimulated; inhibition, % at 5 µM; actives 0.81% (n = 360,000); AID 651636; in the data active = inhibition above about 38%;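 also: enzyme fragment complementation signal reports receptor beta-arrestin coupling in cells; 0% = agonist plus DMSO wells and 100% = wells without agonist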
Target sequence (P32249 whole entry, looked up, the tested form may be a part): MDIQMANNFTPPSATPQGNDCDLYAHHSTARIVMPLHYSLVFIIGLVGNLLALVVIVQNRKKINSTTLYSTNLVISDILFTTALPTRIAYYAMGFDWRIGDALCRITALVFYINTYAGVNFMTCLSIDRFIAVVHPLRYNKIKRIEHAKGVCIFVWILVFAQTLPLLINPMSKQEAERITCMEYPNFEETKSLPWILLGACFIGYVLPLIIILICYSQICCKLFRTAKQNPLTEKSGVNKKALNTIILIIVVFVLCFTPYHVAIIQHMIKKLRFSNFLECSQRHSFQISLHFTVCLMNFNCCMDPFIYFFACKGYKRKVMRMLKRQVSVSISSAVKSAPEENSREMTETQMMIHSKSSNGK
tim10-1 inh – inhibits growth of tim10-1 mutant yeast. S. cerevisiae tim10-1 ts strain growth, BacTiter-Glo, 24 h. inhibition, % at 20 µM. actives 2.2% (n = 330,000);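 active = inhibition of at least 40%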;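 also: mutant grown at 25 °C; 0% = DMSO wells with yeast and 100% = wells holding no yeast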
PfHsp90 yeast 2 – inhibits growth of yeast expressing Plasmodium falciparum Hsp90. inhibition, % at 9.4 µM. S. cerevisiae expressing PfHsp90, BacTiter-Glo ATP, 48 h; yeast lacking PDR1 and PDR3 efflux regulators. AID 504621. actives 0.32% (n = 310,000);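 active = every replicate shows inhibition above about 80%, whatever the replicate mean, limit read from the data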;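 also: 0% = DMSO neutral controls and 100% = 20 µM radicicol positive controls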
SKKanGAS inh – inhibitors of SKKanGAS S. pyogenes growth in kanamycin (SK-promoter or general growth effect); BacTiter-Glo, 6 h; actives 1.3% (n = 300,000); inhibition, % at 7.5 µM; AID 1662;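 active = mean replicate score, as percent of positive control median, at least 50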;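 also: strain carries kanamycin resistance gene driven by streptokinase promoter and grows in 40 µg/ml kanamycin; loss of luminescence reflects streptokinase promoter inhibition or plain growth inhibition; 0% = median of DMSO wells and 100% = positive control at its reference dose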
tim23-1 inh – tim23-1 yeast growth inhibition. S. cerevisiae tim23-1 growth, BacTiter-Glo luminescence, 24 h. actives 1.3% (n = 330,000). inhibition, % at 20 µM;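 active = growth inhibition of the mutant yeast at or above 50%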;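 also: temperature-sensitive mutant grown at 25 °C; plate controls were DMSO-treated mutant yeast for no effect and medium wells lacking yeast for full effect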
tim10-1 confirm – tim10-1 yeast growth inhibition, confirmed; shares compounds with tim10-1 inh; S. cerevisiae tim10-1 ts strain growth, BacTiter-Glo, 24 h; inhibition, % at 20 µM; actives 56% (n = 7,400); AID 463213;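 active = inhibition of yeast growth at or above a set limit in either of two repeat tests at 20 µM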;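 also: tim10-1 mutant grown at permissive 25 °C to find synthetic lethal compounds; 0% = DMSO yeast wells and 100% = medium wells without yeast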
tim10 confirm – TIM10 yeast growth inhibition, confirmed. AID 463215. S. cerevisiae tim10 strain growth, BacTiter-Glo luminescence, 24 h. actives 63% (n = 4,600). inhibition, % at 10 µM. shares compounds with TIM10 inh;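 active = inhibition of yeast growth at or above a set limit in either of two replicates at 10 µM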;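 also: this counterscreen used the strain with wild-type TIM10; 0% = yeast with DMSO and 100% = medium wells lacking yeast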
An asterisk follows results filed as active; . = no result shown. An excerpt weighted towards active compounds, which were near 4.7% of everything screened.

SMILES	TIM10 inh	EBI2 block	tim10-1 inh	PfHsp90 yeast 2	SKKanGAS inh	tim23-1 inh	tim10-1 confirm	tim10 confirm
CCCn1c(SCC(=O)Nc2ccccc2C(=O)OC)nc2c1c(=O)n(C)c(=O)n2C	46*	9	60*	4	0	31	45*	46*
C[C@@H]1CC=C[C@H]2[C@H]1C(=O)N(Cc1ccccc1)[C@H]2c1ccc2ccccc2c1	48*	11	46*	27	44	40	47*	47*
CC(C)OC(=O)CSc1nnc(-c2ccc(O)cc2)n1Cc1ccccc1	7	-6	29	.	1	1	.	.
Cc1ccc2cc(/C=C(\C#N)C(N)=O)c(N3CCCCC3)nc2c1	46*	-21	42*	-3	-4	32	18	34*
COc1ccc(/C=C/C(=O)C23CC4CC(CC(C4)C2)C3)cc1CN1CCOCC1	46*	15	46*	12	3	38	38*	36*
OCCNc1ncnc2c1ncn2[C@H]1CN(Cc2ccco2)C[C@@H](CO)O1	.	-2	.	.	.	.	.	.
Cc1cccc(/C=C2\Oc3cc(OS(C)(=O)=O)ccc3C2=O)c1	43*	13	47*	-10	-1	46	37*	-22
Cc1cccc(-n2nc3c(c2NC(=O)c2ccc(Br)o2)CSC3)c1	11	2	-1	-23	4	30	.	.
FC(F)Sc1ccc(NC(=S)NC2CCCCC2)cc1	66*	7	65*	.	12	31	67*	62*
CC(C1CC1)N(Cc1ccccc1)C(=S)Nc1ccccc1 (centres undefined)	42*	-5	42*	22	-11	36	30	40*
O=C(Nc1ccccc1)Nc1ccc(S(=O)(=O)N2CCCCC2)cc1	51*	1	43*	-2	6	35	32*	-16
COc1ccc(N2CCN(C(=O)c3ccc4nc(N5CCCCC5)sc4c3)CC2)cc1	40*	4	44*	-5	3	38	34*	33*
COCCn1c(SCC(=O)NC2CC2)nnc1-c1ccc(Cl)cc1	-10	5	-5	.	.	-3	.	.
CCN(CC(=O)NCc1ccc(Cl)cc1)C(=O)/C=C/c1ccco1	-1	-7	14	.	-5	2	.	.
C[n+]1c2n(c3ccccc31)N=C(c1ccc(Br)cc1)CS2	43*	28	44*	.	-10	27	44*	32*
CC(C)(C)c1ccc(C(=O)NNc2cc(N3CCOCC3)nc(N3CCOCC3)n2)cc1	9	-3	3	19	-2	3	.	.
CCOc1ccc(CSCCNC(=S)Nc2ccccc2)cc1	47*	-7	42*	-8	-9	45	20	-40
COc1cccc(C(=O)NCCS(=O)(=O)N2CCN(C(=O)c3ccco3)CC2)c1	0	-3	17	25	1	6	.	.
CCOc1ccc(Cl)cc1S(=O)(=O)n1nnc2ccccc21	51*	16	46*	-6	-2	47	42*	-9
Cc1cc(/C=N/n2c(COc3ccccc3C)nc3ccccc3c2=O)c(O)c([N+](=O)[O-])c1	43*	21	41*	14	52*	32	29	26
CC(C)c1ccccc1NC(=S)NC1CCCCC1	46*	-16	37	-2	7	14	.	25
COc1cccc(C(C(=O)NCc2ccccc2)N(C(=O)c2csnn2)C2CC2)c1 (centres undefined)	14	12	18	0	-2	13	.	.
O=C(Nc1ccc(N2CCN(C(=O)c3ccccc3)CC2)cc1)c1ccc(Br)o1	35	2	39	15	-12	41	.	.
Cc1ccc2nc(-c3ccccc3)c(CN3CCN(c4ccccc4F)CC3)n2c1	51*	10	56*	-17	-5	49	42*	37*
Cc1cc(CN2CCCCC2C(=O)Nc2ccc(Oc3cccnc3)cc2)oc1C (centres undefined)	10	-1	20	-32	5	28	.	.
SMILES	TIM10 inh	EBI2 block	tim10-1 inh	PfHsp90 yeast 2	SKKanGAS inh	tim23-1 inh	tim10-1 confirm	tim10 confirm
O=C(Nc1ccc(Cl)c(C(F)(F)F)c1)c1ccco1	51*	7	46*	-52	.	44	56*	12
Cc1cccc(CN2C(=O)[C@H]3Cc4c([nH]c5ccccc45)C(C)(C)N3C2=O)c1	43*	8	44*	.	16	48	35*	35*
COc1ccc(C2c3sc(=O)[nH]c3SCC2C(N)=O)cc1 (centres undefined)	10	4	1	-15	2	-1	.	.
C[C@H]1CN([C@@H](C)CO)C(=O)CCCn2cc(nn2)CO[C@@H]1CN(C)C(=O)Nc1ccc2c(c1)OCO2	.	-2	.	.	.	.	.	.
COCCN(C(=O)CSc1nnc(-c2ccccc2F)n1N)c1c(N)n(Cc2ccccc2)c(=O)[nH]c1=O	6	-8	8	-2	-5	-1	.	.
Cc1cc(/C=C2\SC(=S)N(C)C2=O)c(C)n1-c1ccc(O)cc1	74*	33	34	96*	65*	28	.	91*
CCCNC(=S)Nc1ccc(Oc2ccccc2)cc1	42*	-46	42*	5	-5	33	21	24
CC(=O)Nc1ccc(NC(=S)NC(=O)C2CCCC2)cc1	4	-16	33	8	-2	31	.	.
CC(C)(C)NC(=S)NC(=O)C12CCC3CC(CC(C3)C1)C2	49*	-23	44*	-3	16	34	32*	36*
Cc1ccc(-c2csc3ncnc(Sc4nnc(CN5CCCCCC5=O)o4)c23)cc1	56*	20	40*	19	14	35	36*	39*
O=C(NC(Cc1ccccc1)C(=O)N1CCCCC1)c1ccccc1 (centres undefined)	19	-7	17	-4	37	20	.	.
O=C(c1cc(C2CC2)nn1-c1ccccc1)N1CCN(c2ccccc2O)CC1	24	-4	22	-25	.	49	.	.
O=C(Cc1cccc(C(F)(F)F)c1)Nc1ccc(S(=O)(=O)N2CCCC2)cc1	8	11	28	11	-4	8	.	.
N#Cc1sc2nc(C3CC3)cc(-c3ccc(Cl)cc3)c2c1N	44*	17	43*	-9	9	40	36*	-6
O=C(Cn1cnc(S(=O)(=O)N2CCCC2)c1)Nc1cccc(F)c1	-2	0	-10	6	-29	-7	.	.
COC(=O)c1ccccc1NC=C1C(=O)OC2(CCCCC2)OC1=O	5	4	31	16	2	4	.	.
O=C(Cc1ccccc1)N1CCC(c2ccccc2)C1 (centres undefined)	10	2	7	-2	-2	6	.	.

Source: PubChem BioAssay (several laboratories)
